PubChem BioAssay
The source made the active and inactive calls.

How the values were obtained:
[1] = E. coli DRC41 culture turbidity changes, primary screen, E. coli filamentation inducer project, strain DRC41, OD650, 48 h (AID 1152);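 also: E. coli MC1000 strain DRC41 lacking acrAB efflux pump and sulA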; details: E. coli DRC41 (acrAB sulA), higher = more signal, called active from +8 up or from −8 down
[2] = small-molecule binders of probe aLefty1, primary screen, biochemical, small-molecule microarray, 635/667 nm fluorescence (AID 1153); details: higher = more signal;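 also: score merges spot fluorescence with signal-to-noise ratio from the scanned slide images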
[3] = PSAC antagonists in infected red cells, primary screen, cell-based, P. falciparum Indochina, OD700, 1 h (AID 1154); details: P. falciparum Indochina infected RBC osmotic lysis, higher = more signal, called active from +8 up or from −8 down
[4] = PSAC antagonists in infected red cells, primary screen, cell-based, P. falciparum Indochina, OD700, 2 h (AID 1155);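 also: lysis reports solute entry through the parasite surface anion channel PSAC; channel blockers reduce lysis of infected cells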; details: P. falciparum Indochina infected erythrocytes, osmotic lysis OD700; higher = more signal, called active from +8 up or from −8 down
[5] = osmotic lysis modulators in infected erythrocytes, primary screen, PSAC antagonist project, cell-based, P. falciparum Indochina, OD700, 3 h (AID 1156); details: higher = more signal, called active from +8 up or from −8 down
[6] = PSAC antagonists in infected red cells, primary screen, cell-based, P. falciparum Indochina, OD700, 18 h (AID 1157); details: P. falciparum Indochina infected erythrocytes, osmotic lysis OD700, 18 h; higher = more signal, called active from +8 up or from −8 down
[7] = modulators of S6 phosphorylation in cells, primary screen, cell-based, A549, cytoblot, luminescence, serum-stimulated (AID 1158); details: A549 phospho-S6 cytoblot, 5 h, higher = more signal;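 also: serum-stimulated A549 lung adenocarcinoma cells; signal is phosphorylated S6 detected by cytoblot immunostaining with HRP secondary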
[8] = target: NADPH oxidase 2 (Homo sapiens) (UniProt P04839); assay: NOX2-dependent H2O2 signal modulators, primary screen, NOX inhibitor project, cell-based, HEK293-NOX2, PMA-stimulated, Amplex Red fluorescence (AID 1159); details: 45 min, higher = more signal, called active from +8 up or from −8 down; also: test concentration not given here
[9] = target: NADPH oxidase 4 (Homo sapiens) (UniProt Q9NPH5); assay: NOX4-dependent H2O2 signal modulators, primary screen, NOX inhibitor project, cell-based, HEK293-NOX4, tetracycline-induced, Amplex Red fluorescence (AID 1160); details: 45 min, higher = more signal, called active from +8 up or from −8 down
[10] = target: NADPH oxidase 5 (Homo sapiens) (UniProt Q96PH1); assay: NOX5-dependent H2O2 signal modulators, primary screen, NOX inhibitor project, cell-based, HEK293-NOX5, Amplex Red fluorescence (AID 1161); details: HEK293-NOX5, ionomycin, 45 min, higher = more signal
NADPH oxidase 5 (Homo sapiens), sequence (Q96PH1 whole entry, looked up): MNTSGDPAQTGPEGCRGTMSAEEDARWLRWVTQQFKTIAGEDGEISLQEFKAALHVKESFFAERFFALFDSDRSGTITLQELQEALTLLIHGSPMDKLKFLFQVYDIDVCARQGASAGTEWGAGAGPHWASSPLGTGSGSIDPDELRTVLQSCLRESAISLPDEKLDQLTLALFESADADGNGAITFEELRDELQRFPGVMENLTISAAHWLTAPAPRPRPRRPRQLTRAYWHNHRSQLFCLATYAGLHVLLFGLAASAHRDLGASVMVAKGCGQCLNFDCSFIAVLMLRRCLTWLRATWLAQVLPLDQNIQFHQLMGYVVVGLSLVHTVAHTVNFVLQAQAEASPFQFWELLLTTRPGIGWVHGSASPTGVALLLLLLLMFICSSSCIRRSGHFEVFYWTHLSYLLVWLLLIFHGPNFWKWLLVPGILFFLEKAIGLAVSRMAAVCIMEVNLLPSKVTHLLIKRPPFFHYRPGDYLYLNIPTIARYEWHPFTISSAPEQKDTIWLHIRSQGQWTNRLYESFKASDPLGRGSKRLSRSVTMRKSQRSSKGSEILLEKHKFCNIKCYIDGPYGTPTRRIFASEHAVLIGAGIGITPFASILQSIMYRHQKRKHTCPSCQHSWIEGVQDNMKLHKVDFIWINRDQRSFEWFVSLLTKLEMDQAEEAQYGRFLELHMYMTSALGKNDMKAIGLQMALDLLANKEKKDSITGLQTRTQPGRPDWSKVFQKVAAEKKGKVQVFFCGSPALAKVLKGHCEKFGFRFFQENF

NADPH oxidase 4 (Homo sapiens), sequence (Q9NPH5 whole entry, looked up): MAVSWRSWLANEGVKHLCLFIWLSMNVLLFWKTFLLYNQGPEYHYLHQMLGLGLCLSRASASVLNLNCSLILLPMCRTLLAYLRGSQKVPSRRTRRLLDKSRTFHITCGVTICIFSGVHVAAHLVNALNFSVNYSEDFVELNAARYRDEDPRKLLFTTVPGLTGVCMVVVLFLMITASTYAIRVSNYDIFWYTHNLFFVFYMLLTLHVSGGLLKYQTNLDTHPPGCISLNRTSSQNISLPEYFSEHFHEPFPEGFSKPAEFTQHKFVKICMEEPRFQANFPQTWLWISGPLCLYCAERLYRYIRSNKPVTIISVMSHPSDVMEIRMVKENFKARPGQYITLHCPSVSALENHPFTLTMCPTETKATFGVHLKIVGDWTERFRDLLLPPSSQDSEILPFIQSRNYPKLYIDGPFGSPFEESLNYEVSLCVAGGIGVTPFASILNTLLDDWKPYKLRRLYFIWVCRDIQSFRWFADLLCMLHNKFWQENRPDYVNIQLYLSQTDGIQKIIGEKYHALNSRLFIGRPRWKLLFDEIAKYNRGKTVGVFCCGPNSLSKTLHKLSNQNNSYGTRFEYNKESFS
NADPH oxidase 2 (Homo sapiens), sequence (P04839 whole entry, looked up): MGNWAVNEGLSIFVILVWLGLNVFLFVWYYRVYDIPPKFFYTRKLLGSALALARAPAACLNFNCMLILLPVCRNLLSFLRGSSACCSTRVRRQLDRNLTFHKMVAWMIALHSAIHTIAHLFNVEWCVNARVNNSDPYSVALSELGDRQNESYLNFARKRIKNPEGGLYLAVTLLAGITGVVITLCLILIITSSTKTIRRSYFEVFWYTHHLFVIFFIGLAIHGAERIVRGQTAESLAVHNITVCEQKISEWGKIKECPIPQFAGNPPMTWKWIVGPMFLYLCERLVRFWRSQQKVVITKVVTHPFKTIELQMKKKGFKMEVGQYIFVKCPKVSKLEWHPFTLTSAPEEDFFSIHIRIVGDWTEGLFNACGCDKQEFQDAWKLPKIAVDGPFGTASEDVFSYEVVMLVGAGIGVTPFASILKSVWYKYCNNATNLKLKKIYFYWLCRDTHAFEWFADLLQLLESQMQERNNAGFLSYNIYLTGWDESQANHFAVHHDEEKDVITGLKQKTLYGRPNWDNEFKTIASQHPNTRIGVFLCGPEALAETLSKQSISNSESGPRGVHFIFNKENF

Row | SMILES | z-score [1] | composite z-score [2] | z-score [3] | z-score [4] | z-score [5] | z-score [6] | z-score [7] | z-score [8] | z-score [9] | z-score [10]
1 | Cc1c(NC(=O)/C(C#N)=C/C=C/c2ccccc2)c(=O)n(-c2ccccc2)n1C | 0.813 (inactive) | -0.213 | 1.96 (inactive) | 0.379 (inactive) | 0.0643 (inactive) | 0.205 (inactive) | -0.25 | -0.328 (inactive) | 0.0418 (inactive) | 0.649
2 | [N-]=[N+]=NCc1ccccc1C[C@]1(C(=O)NCCN2CCOCC2)N=C(c2ccc(OCCCO)cc2)O[C@H]1c1ccccc1CN=[N+]=[N-] | 1.26 (inactive) | 0.453 | 20.7 (active) | 3.07 (inactive) | 0.58 (inactive) | 0.669 (inactive) | 2.75 | -4.56 (inactive) | -2.27 (inactive) | -1.27
3 | C=CCC(OC(C)=O)[C@@H]1[C@@H](N(Cc2cc3ccccc3o2)C(=O)c2ccc(-c3ccccc3)cc2)c2cc(OCCCO)ccc2N1C(=O)Cc1ccc2ccccc2c1 (stereo not given in full) | -0.0233 (inactive) | -0.0984 | 0.574 (inactive) | -0.344 (inactive) | -0.145 (inactive) | 0.26 (inactive) | 0.233 | 0.972 (inactive) | -0.906 (inactive) | 1.53
4 | CC(C)CNC(=O)[C@@]1(C)c2ccccc2C(=O)N(C(C)C)[C@H]1c1ccc(CO)cc1 | -0.144 (inactive) | 0.045 | 1.54 (inactive) | 0.344 (inactive) | 0.24 (inactive) | -0.0642 (inactive) | -0.53 | -0.93 (inactive) | 0.227 (inactive) | -0.85
5 | COc1ccc([Si](C)(C)[C@H]2[C@H](CC(=O)N3Cc4ccccc4C[C@H]3CO)O[C@@]3(C(=O)N(Cc4cccc(I)c4)c4ccccc43)[C@@H]2C)cc1 | 0.232 (inactive) | 0.0233 | 6.74 (inactive) | 1.38 (inactive) | 2.14 (inactive) | 1.19 (inactive) | 0.452 | -1.36 (inactive) | -0.348 (inactive) | -2.55
6 | COc1ccc(C#Cc2ccc3c(c2)[C@]2(C(=O)N3)[C@H](C(=O)N3CCc4cc(OC)c(OC)cc4C3)[C@H]3C(=O)O[C@H](c4ccccc4)[C@H](c4ccccc4)N3[C@@H]2c2ccc(OCCO)cc2)cc1 | 1.82 (inactive) | 0.423 | 5.73 (inactive) | 2.37 (inactive) | 0.279 (inactive) | 1.42 (inactive) | 0.0867 | 0.0908 (inactive) | 0.246 (inactive) | 0.115
7 | COC(=O)[C@@]1(Cc2ccc(OC)cc2)[C@H]2c3cc(C(=O)N4CCCC4)n(C[C@H](O)CO)c3C[C@H]2CN1C(=O)c1ccccc1 | -0.599 (inactive) | 0.132 | 1.24 (inactive) | -0.478 (inactive) | 0.425 (inactive) | 0.201 (inactive) | 0.245 | 0.4 (inactive) | 0.18 (inactive) | -3.78
8 | COC(=O)[C@@]1(Cc2ccc(F)cc2)[C@H]2c3cc(C(=O)N(C)C)n(Cc4ccccn4)c3C[C@H]2CN1C(=O)c1ccccc1 | -1.37 (inactive) | 1.13 | 0.755 (inactive) | -0.692 (inactive) | 0.336 (inactive) | -1.68 (inactive) | 0.388 | 0.467 (inactive) | 1.2 (inactive) | -2.82
9 | C[n+]1ccc2ccc(O)cc2c1 | 0.0539 (inactive) | -0.109 | 0.907 (inactive) | 0.557 (inactive) | 1.95 (inactive) | 0.374 (inactive) | 0.387 | -0.469 (inactive) | -0.566 (inactive) | 0.0145
10 | Cc1ccc(C(C)CC(O)C2C=CC3C(=O)NC(=O)C3N2Nc2ccccn2)o1 (stereo not given) | 0.488 (inactive) | -0.154 | 0.494 (inactive) | 0.481 (inactive) | -0.284 (inactive) | 0.606 (inactive) | -0.439 | 0.36 (inactive) | -2.17 (inactive) | -1.52
11 | O=C1O[C@@H](c2ccccc2)[C@@H](c2ccccc2)N2[C@@H](c3ccc(O)cc3)[C@]3(C(=O)Nc4ccc(C#CCCO)cc43)[C@@H](C(=O)O)[C@H]12 | 0.742 (inactive) | 1.99 | 2.28 (inactive) | 0.62 (inactive) | 1.22 (inactive) | 0.614 (inactive) | -0.29 | 0.645 (inactive) | -1.2 (inactive) | 1.21
12 | COCCOC(=O)N1C(=O)[C@@]2(c3cc(C#CCC(C(=O)OC)C(=O)OC)ccc31)[C@H](c1ccc(OCCO)cc1)N1[C@H](c3ccccc3)[C@H](c3ccccc3)OC(=O)[C@H]1[C@@H]2C(=O)NC[C@H](O)c1ccccc1 | 0.588 (inactive) | -0.0533 | 3.79 (inactive) | 1.54 (inactive) | 1.69 (inactive) | 1.17 (inactive) | 0.22 | 1.53 (inactive) | 1.26 (inactive) | 1.17
13 | CCCNC(=O)[C@@]1(C)c2ccccc2C(=O)N(Cc2ccc(OC(F)(F)F)cc2)[C@H]1c1ccc(CO)cc1 | 0.707 (inactive) | 0.15 | 7.17 (inactive) | 0.699 (inactive) | 2.41 (inactive) | 0.208 (inactive) | 0.0696 | -1.07 (inactive) | 0.332 (inactive) | 0.423
